Test results published in the supplement of paper PMC10849652.
The full data set covers some 8,800 targets. This sample favours those with a hit. About 0.5% of all pairs of compound and target were hits. A number with no mark means an inactive call.

What was measured:
Assay in all cases: log2 fold change, soluble protein after heating vs DMSO (PISA); higher = thermal stabilisation; K562 lysate, 10 uM; active = over 0.2 and 3.5 SD of the protein, either way, in both replicates (recomputed)
erlotinib = compound: C#Cc1cccc(Nc2ncnc3cc(OCCOC)c(OCCOC)cc23)c1 [erlotinib]
In short: (§1)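 Values give the log-two fold change in thermal stability against solvent controls, from duplicates. Crude K562 extract at 1 mg/mL protein, made by dounce homogenisation in PBS pH 7.4 with 1 mM MgCl2, was treated with 10 μM compound for 30 min. After 3 min heating across 48°C-58°C, aliquots were pooled, adjusted to 0.5% NP-40 at 4°C and centrifuged at 21,000xg for 90 min. The supernatant was measured by TMTpro 16plex LC-MS/MS with channel sums equalised.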

[1] = compound: C1=CC(=CC=C1C2=NC3=C(N2)C=C(C=C3)C(=O)N)OC4=CC=C(C=C4)Cl
In short: as §1

[2] = compound: C1=CC2=NC=CN=C2C=C1/C=C/3\C(=O)NC(=O)S3
In short: as §1

ibrutinib = compound: C=CC(=O)N1CCC[C@@H](n2nc(-c3ccc(Oc4ccccc4)cc3)c3c(N)ncnc32)C1 [ibrutinib]
In short: as §1

[3] = compound: CC(=O)c1cnc2ccc(-c3cc(Cl)c(O)c(Cl)c3)nc2c1N[C@H]1CC[C@H](CN(C)C)CC1
In short: as §1

[4] = compound: CC(C)C1=C2N=C(C=C(N2N=C1)NCC3=CC=CC=C3)NCCCCCCN
In short: as §1

[5] = compound: CC1=C(C2=C(C=C1)C(=O)C3=CC=CC=C3N2CCCN)C
In short: as §1

[6] = compound: CC1=C(C=C(C=C1)NC(=O)C2=CC(=CC=C2)C(C)(C)C#N)NC3=CC4=C(C=C3)N=CN(C4=O)C
In short: as §1

[7] = compound: CC1=CC=C(C=C1)SC2=C3C=C(SC3=CN=C2)C(=O)N
In short: as §1

[8] = compound: C1=CC=C(C=C1)C2=NC(=C(N2)C3=CC=NC=C3)C4=CC(=C(C=C4)Cl)O
In short: as §1

[9] = compound: C1CCN(C1)C(=O)NC2=CC=CC(=C2)NC3=NC=C(C(=N3)NCCC4=CN=CN4)Br
In short: as §1

[10] = compound: C1CN(CCC1(CC2=CC=C(C=C2)Cl)N)C3=NC=NC4=C3C=CN4
In short: as §1

IRAK-1-4 Inhibitor I = compound: C1COCCN1CCN2C3=CC=CC=C3N=C2NC(=O)C4=CC(=CC=C4)[N+](=O)[O-] [IRAK-1-4 Inhibitor I]
In short: as §1

ralimetinib = compound: CC(C)(C)Cn1c(N)nc2ccc(-c3[nH]c(C(C)(C)C)nc3-c3ccc(F)cc3)nc21 [ralimetinib]
In short: as §1

[11] = compound: CC(C)(O)CC(=O)NCCn1ccc2ncnc(Nc3ccc(Oc4cccc(C(F)(F)F)c4)c(Cl)c3)c21
In short: as §1

[12] = compound: CC1=C(C(CC(=O)N1)C2=CC=C(C=C2)C(F)(F)F)C(=O)NC3=C(C=C4C(=C3)C=NN4)F
In short: as §1

[13] = compound: CC1=C(C=C(C=C1)NC(=O)C2=CC(=CC=C2)N(C)C)NC(=O)C3=CC=C(C=C3)O
In short: as §1

[14] = compound: C/C(=N\NC(=O)C1=CC(=CC=C1)S(=O)(=O)N2CCOCC2)/C3=C(C=CC(=C3)Cl)O
In short: as §1

[15] = compound: C1=CC2=C(C=CC(=C2)/C=C\3/C(=O)NC(=NCC4=CC=CS4)S3)N=C1
In short: as §1

[16] = compound: C1=CC=C2C(=C1)C3=NNC4=CC=CC(=C43)C2=O
In short: as §1

Sequence of UniProt Q9UGU0 (Q9UGU0 whole entry, looked up): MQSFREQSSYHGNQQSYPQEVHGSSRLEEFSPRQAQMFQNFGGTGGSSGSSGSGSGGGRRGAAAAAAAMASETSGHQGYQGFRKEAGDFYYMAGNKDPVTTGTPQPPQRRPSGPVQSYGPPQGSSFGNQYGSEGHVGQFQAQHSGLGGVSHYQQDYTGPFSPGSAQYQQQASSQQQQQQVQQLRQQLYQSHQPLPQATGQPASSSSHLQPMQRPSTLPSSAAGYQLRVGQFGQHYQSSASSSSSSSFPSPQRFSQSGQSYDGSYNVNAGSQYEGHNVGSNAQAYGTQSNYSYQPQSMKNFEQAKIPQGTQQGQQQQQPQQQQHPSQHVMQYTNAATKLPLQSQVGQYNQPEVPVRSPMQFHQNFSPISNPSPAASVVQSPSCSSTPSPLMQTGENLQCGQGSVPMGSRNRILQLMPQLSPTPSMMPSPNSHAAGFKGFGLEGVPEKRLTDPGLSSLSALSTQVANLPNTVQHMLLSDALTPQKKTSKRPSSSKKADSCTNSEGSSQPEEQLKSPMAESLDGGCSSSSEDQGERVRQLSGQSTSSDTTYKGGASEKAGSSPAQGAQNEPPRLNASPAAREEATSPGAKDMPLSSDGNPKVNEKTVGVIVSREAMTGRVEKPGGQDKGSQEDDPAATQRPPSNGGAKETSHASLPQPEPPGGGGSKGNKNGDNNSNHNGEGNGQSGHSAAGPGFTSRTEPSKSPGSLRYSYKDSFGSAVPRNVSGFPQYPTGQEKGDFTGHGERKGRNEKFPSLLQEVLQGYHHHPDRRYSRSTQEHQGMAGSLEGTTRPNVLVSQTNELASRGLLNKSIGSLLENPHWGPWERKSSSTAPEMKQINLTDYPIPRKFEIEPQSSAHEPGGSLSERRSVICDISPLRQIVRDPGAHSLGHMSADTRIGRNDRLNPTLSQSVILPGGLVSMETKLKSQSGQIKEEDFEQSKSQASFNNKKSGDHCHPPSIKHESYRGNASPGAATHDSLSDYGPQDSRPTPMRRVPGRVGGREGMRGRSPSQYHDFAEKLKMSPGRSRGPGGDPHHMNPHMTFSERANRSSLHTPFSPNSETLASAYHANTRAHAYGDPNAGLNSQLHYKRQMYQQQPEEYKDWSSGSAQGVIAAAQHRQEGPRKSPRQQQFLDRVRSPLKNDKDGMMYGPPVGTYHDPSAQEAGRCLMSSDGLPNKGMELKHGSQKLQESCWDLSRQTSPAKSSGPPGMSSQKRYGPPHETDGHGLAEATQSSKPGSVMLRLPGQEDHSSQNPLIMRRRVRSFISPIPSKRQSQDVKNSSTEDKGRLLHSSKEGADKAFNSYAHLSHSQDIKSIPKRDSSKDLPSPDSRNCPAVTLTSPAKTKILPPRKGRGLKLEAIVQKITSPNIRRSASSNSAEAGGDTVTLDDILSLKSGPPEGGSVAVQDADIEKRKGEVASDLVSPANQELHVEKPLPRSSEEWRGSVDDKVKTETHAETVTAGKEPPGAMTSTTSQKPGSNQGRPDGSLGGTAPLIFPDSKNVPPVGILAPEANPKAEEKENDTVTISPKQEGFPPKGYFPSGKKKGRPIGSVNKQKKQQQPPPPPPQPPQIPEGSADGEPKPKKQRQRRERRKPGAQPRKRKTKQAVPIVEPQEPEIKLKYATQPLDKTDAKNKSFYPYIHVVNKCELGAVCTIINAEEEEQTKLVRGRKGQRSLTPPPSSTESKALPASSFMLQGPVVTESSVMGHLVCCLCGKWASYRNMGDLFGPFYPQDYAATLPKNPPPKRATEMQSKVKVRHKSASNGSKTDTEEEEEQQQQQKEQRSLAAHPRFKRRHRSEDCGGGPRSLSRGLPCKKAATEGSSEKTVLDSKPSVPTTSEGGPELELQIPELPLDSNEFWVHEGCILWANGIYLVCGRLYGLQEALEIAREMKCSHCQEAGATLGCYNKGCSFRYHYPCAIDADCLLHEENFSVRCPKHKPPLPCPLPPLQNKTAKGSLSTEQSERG
Sequence of UniProt P62328 (P62328 whole entry, looked up): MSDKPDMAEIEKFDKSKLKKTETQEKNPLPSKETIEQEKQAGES
Sequence of UniProt Q04726 (Q04726 whole entry, looked up): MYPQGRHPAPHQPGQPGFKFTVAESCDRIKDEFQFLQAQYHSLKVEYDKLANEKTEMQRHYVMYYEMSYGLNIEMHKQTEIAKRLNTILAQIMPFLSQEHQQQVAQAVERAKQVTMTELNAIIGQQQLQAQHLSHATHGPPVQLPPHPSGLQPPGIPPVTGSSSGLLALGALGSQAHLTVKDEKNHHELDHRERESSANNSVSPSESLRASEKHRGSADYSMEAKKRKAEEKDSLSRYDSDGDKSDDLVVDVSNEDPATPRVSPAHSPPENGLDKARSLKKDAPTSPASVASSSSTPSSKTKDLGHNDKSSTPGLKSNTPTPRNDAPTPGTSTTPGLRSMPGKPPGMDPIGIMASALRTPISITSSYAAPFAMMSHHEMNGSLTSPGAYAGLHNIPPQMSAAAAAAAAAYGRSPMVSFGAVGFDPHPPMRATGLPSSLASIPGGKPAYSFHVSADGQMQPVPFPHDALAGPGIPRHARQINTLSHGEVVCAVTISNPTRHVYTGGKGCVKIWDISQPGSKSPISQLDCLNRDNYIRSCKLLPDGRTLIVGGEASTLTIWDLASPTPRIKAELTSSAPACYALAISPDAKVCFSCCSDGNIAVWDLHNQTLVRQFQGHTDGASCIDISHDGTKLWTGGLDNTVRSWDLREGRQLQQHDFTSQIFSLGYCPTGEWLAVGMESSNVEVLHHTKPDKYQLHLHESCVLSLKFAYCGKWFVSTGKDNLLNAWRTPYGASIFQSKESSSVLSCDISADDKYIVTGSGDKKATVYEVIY
Sequence of UniProt Q6Q0C0 (Q6Q0C0 whole entry, looked up): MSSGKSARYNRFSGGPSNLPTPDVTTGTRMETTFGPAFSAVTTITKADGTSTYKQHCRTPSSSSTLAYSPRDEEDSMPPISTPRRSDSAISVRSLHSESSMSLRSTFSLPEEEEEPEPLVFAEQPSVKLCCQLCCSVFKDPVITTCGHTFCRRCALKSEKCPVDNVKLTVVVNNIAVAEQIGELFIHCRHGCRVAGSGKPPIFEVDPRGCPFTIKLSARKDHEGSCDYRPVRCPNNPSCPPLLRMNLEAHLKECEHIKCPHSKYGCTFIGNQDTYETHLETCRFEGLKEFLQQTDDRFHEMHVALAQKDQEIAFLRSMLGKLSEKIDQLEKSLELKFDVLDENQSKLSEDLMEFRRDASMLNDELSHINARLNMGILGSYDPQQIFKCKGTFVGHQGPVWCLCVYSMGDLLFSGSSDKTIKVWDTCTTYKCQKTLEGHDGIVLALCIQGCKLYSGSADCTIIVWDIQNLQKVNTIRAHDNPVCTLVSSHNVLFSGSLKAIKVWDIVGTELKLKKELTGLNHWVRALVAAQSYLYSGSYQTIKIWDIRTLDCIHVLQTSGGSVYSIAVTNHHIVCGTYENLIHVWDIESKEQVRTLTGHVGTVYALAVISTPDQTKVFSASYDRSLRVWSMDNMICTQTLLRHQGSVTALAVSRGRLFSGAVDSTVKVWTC
Sequence of UniProt Q9H5L6 (Q9H5L6 whole entry, looked up): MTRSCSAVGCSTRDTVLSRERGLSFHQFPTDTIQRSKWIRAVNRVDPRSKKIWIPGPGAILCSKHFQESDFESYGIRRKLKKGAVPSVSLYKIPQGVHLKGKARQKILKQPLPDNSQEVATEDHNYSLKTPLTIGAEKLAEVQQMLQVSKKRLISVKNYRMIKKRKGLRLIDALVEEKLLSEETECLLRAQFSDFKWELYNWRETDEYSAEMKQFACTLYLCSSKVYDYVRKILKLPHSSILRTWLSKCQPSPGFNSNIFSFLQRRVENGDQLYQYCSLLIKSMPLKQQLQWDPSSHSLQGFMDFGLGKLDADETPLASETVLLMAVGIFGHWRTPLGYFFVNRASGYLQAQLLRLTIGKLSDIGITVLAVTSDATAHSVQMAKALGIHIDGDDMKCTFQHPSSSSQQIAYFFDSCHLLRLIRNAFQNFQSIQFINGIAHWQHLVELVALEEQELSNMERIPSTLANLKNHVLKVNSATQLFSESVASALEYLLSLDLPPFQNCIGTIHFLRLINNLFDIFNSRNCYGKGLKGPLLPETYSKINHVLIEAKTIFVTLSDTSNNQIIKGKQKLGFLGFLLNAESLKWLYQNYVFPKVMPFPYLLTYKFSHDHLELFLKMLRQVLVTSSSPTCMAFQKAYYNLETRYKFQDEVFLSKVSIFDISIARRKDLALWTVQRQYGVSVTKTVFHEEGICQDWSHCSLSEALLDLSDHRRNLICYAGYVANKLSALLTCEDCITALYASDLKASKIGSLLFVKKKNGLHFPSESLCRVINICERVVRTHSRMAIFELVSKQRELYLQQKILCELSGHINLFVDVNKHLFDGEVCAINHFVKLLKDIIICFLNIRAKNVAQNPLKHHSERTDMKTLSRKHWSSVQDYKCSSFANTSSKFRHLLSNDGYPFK
Sequence of UniProt P15923 (P15923 whole entry, looked up): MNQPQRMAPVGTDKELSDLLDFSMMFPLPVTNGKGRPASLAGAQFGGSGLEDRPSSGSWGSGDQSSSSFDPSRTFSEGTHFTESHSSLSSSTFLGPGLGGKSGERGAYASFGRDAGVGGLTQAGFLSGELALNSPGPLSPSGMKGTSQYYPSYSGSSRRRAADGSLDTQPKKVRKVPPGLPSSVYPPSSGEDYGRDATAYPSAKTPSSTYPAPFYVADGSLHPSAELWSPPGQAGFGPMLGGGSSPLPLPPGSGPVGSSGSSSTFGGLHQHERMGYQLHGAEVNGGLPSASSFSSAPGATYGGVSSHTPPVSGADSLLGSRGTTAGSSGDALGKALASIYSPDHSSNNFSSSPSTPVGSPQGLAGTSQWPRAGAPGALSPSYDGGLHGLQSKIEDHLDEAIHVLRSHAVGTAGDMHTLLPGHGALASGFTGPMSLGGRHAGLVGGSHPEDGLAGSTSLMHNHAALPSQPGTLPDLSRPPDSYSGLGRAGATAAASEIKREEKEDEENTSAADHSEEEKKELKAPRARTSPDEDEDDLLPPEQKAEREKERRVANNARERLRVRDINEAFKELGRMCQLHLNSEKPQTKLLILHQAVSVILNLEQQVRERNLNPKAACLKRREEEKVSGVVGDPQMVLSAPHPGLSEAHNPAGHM

Row | Target | log2 fold change (erlotinib) | log2 fold change [1] | log2 fold change [2] | log2 fold change (ibrutinib) | log2 fold change [3] | log2 fold change [4] | log2 fold change [5] | log2 fold change [6] | log2 fold change [7] | log2 fold change [8] | log2 fold change [9] | log2 fold change [10] | log2 fold change (IRAK-1-4 Inhibitor I) | log2 fold change (ralimetinib) | log2 fold change [11] | log2 fold change [12] | log2 fold change [13] | log2 fold change [14] | log2 fold change [15] | log2 fold change [16]
1 | TCF20 (UniProt Q9UGU0) | -0.04 | -0.001 | 0.039 | -0.025 | 0.128 | -0.317 | -0.212 | -0.004 | -0.166 | – | – | – | – | – | – | – | – | – | – | –
2 | TENM4 (UniProt Q6N022) | – | – | -0.334 | -0.043 | 0.035 | – | – | 0.162 | -0.109 | – | – | – | – | – | – | – | – | – | – | –
3 | TNFAIP3 (UniProt P21580) | 0.018 | 0.024 | 0.03 | -0.123 | -0.1 | -0.045 | 0.016 | -0.035 | 0.053 | -0.049 | -0.296 | 0.09 | 0.047 | -0.056 | 0.005 | 0.003 | 0.068 | – | – | –
4 | TFPT (UniProt P0C1Z6) | -0.078 | 0.037 | -0.186 | 0.046 | 0.1 | -0.053 | -0.145 | – | -0.06 | – | – | – | – | – | – | – | – | – | – | –
5 | TLE3 (UniProt H0YL70) | – | – | – | – | – | – | 0.004 | – | – | – | – | – | – | – | – | – | – | – | – | –
6 | UBAP2 (UniProt Q5JV08) | – | – | – | – | – | – | – | – | – | – | – | – | – | – | – | -0.097 | – | – | – | –
7 | TRPM4 (UniProt Q8TD43) | 0.018 | 0.164 | -0.094 | 0.099 | – | -0.325 | -0.055 | 0.116 | – | 0.004 | – | – | -0.152 | -0.021 | -0.063 | – | 0.05 | – | – | –
8 | UBAP2L isoform 1 (UniProt Q14157) | – | – | 0.081 | -0.075 | – | – | – | -0.833 (active) | – | -0.367 | – | – | 0.084 | -0.306 | -0.123 | 0.114 | -0.161 | – | – | –
9 | UBAP2, A0A0D9SFI5 | – | – | – | – | – | – | – | 0.035 | – | – | – | – | – | – | – | – | – | – | – | –
10 | TEC (UniProt P42680) | – | – | – | – | -0.096 | – | – | – | 0.143 | – | -0.024 | -0.038 | – | – | – | -0.023 | – | 0.092 | -0.051 | -0.048
11 | TMPO isoform 2 (UniProt P42167) | – | – | 0.143 | -0.108 | – | – | -0.006 | – | – | – | 0.163 | 0.038 | – | – | – | – | – | -0.053 | 0.044 | -0.121
12 | TLE3 isoform 5 (UniProt Q04726) | 0.036 | -0.068 | 0.237 | 0.045 | -0.022 | -0.061 | -0.053 | 0.093 | -0.035 | 0.06 | -0.068 | 0.01 | -0.021 | -0.027 | -0.077 | 0.138 | 0.018 | – | – | –
13 | TPM3 isoform 3 (UniProt P06753) | -0.074 | -0.076 | – | – | 0.066 | -0.125 | 0.005 | -0.157 | -0.032 | -0.033 | 0.084 | -0.068 | -0.016 | 0.145 | 0.093 | – | 0.012 | -0.007 | -0.006 | 0.08
14 | TCF3 isoform 2 (UniProt P15923) | 0.131 | -0.049 | – | – | – | 0.046 | – | -0.1 | – | 0.154 | – | – | -0.249 | -0.118 | -0.103 | – | 0.118 | – | – | –
15 | UCP2 (UniProt P55851) | – | – | – | – | – | – | – | -0.045 | – | 0.011 | – | – | -0.026 | 0.091 | -0.081 | 0.073 | -0.1 | 0.217 | -0.114 | -0.025
16 | TSPAN3 (UniProt O60637) | 0.002 | 0.058 | – | – | 0.008 | 0.05 | -0.099 | – | -0.04 | 0 | 0.006 | 0.032 | 0.091 | -0.069 | -0.025 | -0.173 | 0.135 | 0.012 | -0.073 | -0.135
17 | TEDC1 (UniProt Q86SX3) | 0.05 | 0.057 | – | – | -0.023 | -0.066 | -0.033 | -0.018 | -0.024 | 0.05 | -0.127 | -0.048 | -0.06 | -0.049 | -0.001 | 0 | 0.082 | – | – | –
18 | TMSB4X (UniProt P62328) | 0.079 | 0.084 | -0.031 | 0.519 | -0.03 | 0.033 | – | -0.025 | -0.064 | 0.002 | 0.018 | 0.085 | -0.083 | 0 | -0.072 | 0.122 | 0.075 | – | – | –
19 | TRAF7 (UniProt Q6Q0C0) | – | – | – | – | – | – | -0.022 | 0.07 | – | -0.026 | -0.05 | 0.116 | -0.047 | 0.046 | -0.091 | 0.023 | -0.031 | 0.006 | -0.042 | -0.151
20 | TUBA4A (UniProt C9JQ00) | – | – | -0.18 | 0.125 | – | – | – | – | – | – | – | – | – | – | – | – | – | – | – | –
21 | TM2D3 (UniProt Q9BRN9) | 0.104 | -0.083 | -0.068 | 0.02 | – | -0.201 | – | – | – | 0.205 | 0.153 | 0.088 | 0.148 | -0.14 | -0.157 | – | 0.07 | – | – | –
22 | UBN1 (UniProt Q9NPG3) | – | – | – | – | 0.015 | – | 0.03 | 0.066 | 0.081 | – | 0 | -0.023 | – | – | – | – | – | 0.032 | -0.056 | 0.051
23 | THAP9 (UniProt Q9H5L6) | – | – | 0.01 | 0.038 | -0.061 | – | -0.199 | 0.234 | -0.087 | 0.028 | -0.092 | 0.098 | 0.145 | -0.168 | -0.332 | – | 0.017 | 0.019 | -0.015 | -0.042
24 | TUBB4A (UniProt P04350) | 0.036 | 0.015 | -0.016 | 0.007 | -0.018 | 0.088 | -0.086 | -0.085 | -0.068 | -0.066 | 0.017 | -0.001 | 0.086 | 0.074 | 0.039 | 0.009 | -0.015 | – | – | –
25 | TMC1 (UniProt Q8TDI8) | -0.028 | -0.007 | – | – | -0.016 | 0.204 | – | -0.104 | -0.045 | -0.072 | -0.148 | -0.081 | 0.099 | 0.156 | -0.185 | -0.034 | 0.017 | -0.001 | 0.013 | -0.071
